The nature of test [1]: BSK_MyoF_SRB: Viability Assessment in the BioMAP Diversity Plus: MyoF Assay (AID 2284267).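 Further: total protein by SRB absorbance in parallel cultures as cytotoxicity measure; cells assessed 24 h after compound addition.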 The following applies: primary human lung fibroblasts. An outline of the steps: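 Lung fibroblast cultures, 24 h post-dose; fix 10% TCA, stain 0.1% SRB, read 560 nm. Signal = total protein as cytotoxicity measure; fitted relative to DMSO negative control.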
Read-out in test [2]: Matrix Metallopeptidase 1 (MMP1), MMP1 (gene 4312)
As to the kind of experiment: BSK_MyoF_MMP1: BioMAP Diversity Plus: MyoF Assay for Matrix Metallopeptidase 1 (MMP1) Biomarker Activity (AID 2284268). The following applies: primary human lung fibroblasts. The method in brief: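 MMP1 measured by ELISA 24 h after dosing primary human lung fibroblasts; cytotoxicity checked in parallel cultures by sulforhodamine B total-protein staining read at 560 nm.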

Read-out in test [3]: TIMP metallopeptidase inhibitor 1 (TIMP1), TIMP1 (gene 7076)
The test is described as follows: BSK_MyoF_TIMP1: BioMAP Diversity Plus: MyoF Assay for TIMP metallopeptidase inhibitor 1 (TIMP1) Biomarker Activity (AID 2284269). The following applies: primary human lung fibroblasts. An outline of the steps: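 ELISA read-out of TIMP-1 from primary human lung fibroblast cultures 24 h after compound dosing; gain of signal relative to DMSO vehicle baseline defines activity.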

Read-out in test [4]: Matrix Metallopeptidase 1 (MMP1), MMP1 (gene 4312)
The test is described as follows: BSK_BF4T_MMP1: BioMAP Diversity Plus: BF4T Assay for Matrix Metallopeptidase 1 (MMP1) Biomarker Activity (AID 2284270). The following applies: primary human bronchial epithelial cells with fibroblasts. An outline of the steps:
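MMP-1 quantified by ELISA in primary human bronchial epithelial/dermal fibroblast co-cultures, 24 hours post-dosing, with DMSO as baseline; parallel sulforhodamine B staining (560 nm) tracks overt cytotoxicity.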

Read-out in test [5]: Matrix Metallopeptidase 3 (MMP3), MMP3 (gene 4314)
The test is described as follows: BSK_BF4T_MMP3: BioMAP Diversity Plus: BF4T Assay for Matrix Metallopeptidase 3 (MMP3) Biomarker Activity (AID 2284271). The following applies: primary human bronchial epithelial cells with fibroblasts. An outline of the steps: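 MMP-3 level read by ELISA after 24 h chemical exposure of bronchial epithelial cell/dermal fibroblast co-cultures, fitted upward relative to DMSO. Parallel cultures stained with 0.1% SRB after TCA fixation gauge overt cytotoxicity.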

Read-out in test [6]: Plasminogen Activator Inhibitor-1 (PAI1), SERPINE1 (gene 5054)
As to the kind of experiment: BSK_BF4T_PAI1: BioMAP Diversity Plus: BF4T Assay for Plasminogen Activator Inhibitor-1 (PAI1) Biomarker Activity (AID 2284273). The following applies: primary human bronchial epithelial cells with fibroblasts. An outline of the steps: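 PAI-1 levels quantified by ELISA 24 h post-dosing in bronchial epithelial cell plus dermal fibroblast cultures. Signal gain referenced to DMSO baseline. Sulforhodamine B total-protein staining of parallel wells checked cytotoxicity.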

Test [7] can be described thus: BSK_BF4T_SRB: Viability Assessment in the BioMAP Diversity Plus: BF4T Assay (AID 2284274).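 On AC50: measured 24 h after compound addition.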 The following applies: primary human bronchial epithelial cells with fibroblasts. The method in brief: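 Cytotoxicity measured as total protein: cells fixed with 10% TCA, stained with 0.1% SRB, read at 560 nm. Bronchial epithelial/dermal fibroblast co-culture, 24 h after dosing, with positive-direction fitting relative to DMSO.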

Read-out in test [8]: Interleukin-8 (IL8), CXCL8 (gene 3576)
As to the kind of experiment: BSK_IMphg_IL8: BioMAP Diversity Plus: IMphg Assay for Interleukin-8 (IL8) Biomarker Activity (AID 2284277). The following applies: primary human endothelial cells with macrophages. The method in brief: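 IL-8 levels were measured by ELISA 24 h after dosing in primary human venular endothelial cell–macrophage cultures, referenced to DMSO; parallel SRB staining monitored overt cytotoxicity.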

Read-out in test [9]: Intercellular Adhesion Molecule 1 (ICAM1), ICAM1 (gene 3383)
The test is described as follows: BSK_BE3C_ICAM1: BioMAP Diversity Plus: BE3C Assay for Intercellular Adhesion Molecule 1 (ICAM1) Biomarker Activity (AID 2284278).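 On outcome: cell-surface ICAM-1 protein level quantified by ELISA.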 The following applies: primary human bronchial epithelial cells. An outline of the steps: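 ELISA read-out of ICAM-1 on human lung bronchial epithelial primary cells, 24 h post-dosing; positive-direction curve fit, DMSO = baseline. SRB total-protein staining of parallel cultures flagged overt cytotoxicity.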

Read-out in test [10]: Interferon-inducible T-cell alpha chemoattractant (ITAC), CXCL11 (gene 6373)
As to the kind of experiment: BSK_BE3C_ITAC: BioMAP Diversity Plus: BE3C Assay for Interferon-inducible T-cell alpha chemoattractant (ITAC) Biomarker Activity (AID 2284279). The following applies: primary human bronchial epithelial cells. The method in brief: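 ELISA read-out of I-TAC after 24 h chemical dosing of human lung primary bronchial epithelial cells; gain-of-signal fit vs DMSO baseline. Parallel SRB total-protein staining (0.1% SRB, 10% TCA fixation, 560 nm) assessed cytotoxicity.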

Read-out in test [11]: Interleukin-8 (IL8), CXCL8 (gene 3576)
As to the kind of experiment: BSK_BE3C_IL8: BioMAP Diversity Plus: BE3C Assay for Interleukin-8 (IL8) Biomarker Activity (AID 2284280). The following applies: primary human bronchial epithelial cells. An outline of the steps: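 Primary human bronchial epithelial cells (BE3C system) were exposed to test chemical for 24 h, and IL-8 levels were then measured by ELISA. Activity was fitted in the positive (gain-of-signal) direction against a DMSO negative-control baseline.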

Read-out in test [12]: Epidermal growth factor receptor (EGFR), EGFR (gene 1956)
As to the kind of experiment: BSK_BE3C_EGFR: BioMAP Diversity Plus: BE3C Assay for Epidermal growth factor receptor (EGFR) Biomarker Activity (AID 2284281). The following applies: primary human bronchial epithelial cells. An outline of the steps:
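Human primary bronchial epithelial cells were exposed to compound for 24 h, and cell-surface EGFR was then quantified by ELISA. Activity was fitted in the positive direction against the DMSO vehicle baseline.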

Read-out in test [13]: KRT18 (gene 3875)
The test is described as follows: BSK_BE3C_Keratin818: BioMAP Diversity Plus: BE3C Assay for Keratin 818 Biomarker Activity (AID 2284282). The following applies: primary human bronchial epithelial cells. The method in brief:
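ELISA read-out of Keratin 8/18 in BE3C human bronchial epithelial cultures, 24 h post-dosing; positive-direction fit vs DMSO baseline.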

Read-out in test [14]: Matrix Metallopeptidase 9 (MMP9), MMP9 (gene 4318)
As to the kind of experiment: BSK_BE3C_MMP9: BioMAP Diversity Plus: BE3C Assay for Matrix Metallopeptidase 9 (MMP9) Biomarker Activity (AID 2284283). The following applies: primary human bronchial epithelial cells. The method in brief:
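Cells were dosed, incubated 24 h, then assayed for MMP-9 by ELISA; activity was fitted upward against DMSO. The system used human lung primary bronchial epithelial cells, with SRB total-protein staining run alongside for cytotoxicity.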

Read-out in test [15]: Plasminogen activator inhibitor-1 (PAI1), SERPINE1 (gene 5054)
The test is described as follows: BSK_CASM3C_PAI1: BioMAP Diversity Plus: CASM3C Assay for Plasminogen activator inhibitor-1 (PAI1) Biomarker Activity (AID 2284284). The following applies: primary human coronary artery smooth muscle cells.

Read-out in test [16]: Monocyte Chemoattractant Protein-1 (MCP1), CCL2 (gene 6347)
As to the kind of experiment: BSK_hDFCGF_MCP1: BioMAP Diversity Plus: hDFCGF Assay for Monocyte Chemoattractant Protein-1 (MCP1) Biomarker Activity (AID 2284285). The following applies: primary human foreskin fibroblasts. An outline of the steps:
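MCP-1 ELISA readout was taken 24 hours after dosing primary human dermal fibroblasts in the hDFCGF system, with DMSO as baseline. Parallel sulforhodamine B staining of total protein tracked overt cytotoxicity.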

Read-out in test [17]: Vascular cell adhesion molecule 1 (VCAM1), VCAM1 (gene 7412)
The test is described as follows: BSK_IMphg_VCAM1: BioMAP Diversity Plus: IMphg Assay for Vascular cell adhesion molecule 1 (VCAM1) Biomarker Activity (AID 2284286). The following applies: primary human endothelial cells with macrophages. An outline of the steps:
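ELISA read-out of VCAM-1 on venular endothelial cell/macrophage co-cultures at 24 h post-treatment, with DMSO as baseline and positive-direction fitting. Parallel sulforhodamine B total-protein staining (560 nm) served as the overt cytotoxicity measure.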

Read-out in test [18]: urokinase Plasminogen Activator (uPA), PLAU (gene 5328)
As to the kind of experiment: BSK_BF4T_uPA: BioMAP Diversity Plus: BF4T Assay for urokinase Plasminogen Activator (uPA) Biomarker Activity (AID 2284275). The following applies: primary human bronchial epithelial cells with fibroblasts. An outline of the steps: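 uPA levels measured by ELISA at 24 hours in BF4T cultures (bronchial epithelial cells plus dermal fibroblasts) and compared with DMSO; cytotoxicity tracked in parallel cultures by sulforhodamine B staining.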

Read-out in test [19]: Matrix Metallopeptidase 9 (MMP9), MMP9 (gene 4318)
The test is described as follows: BSK_BF4T_MMP9: BioMAP Diversity Plus: BF4T Assay for Matrix Metallopeptidase 9 (MMP9) Biomarker Activity (AID 2284276). The following applies: primary human bronchial epithelial cells with fibroblasts. An outline of the steps:
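MMP-9 levels were measured by ELISA after 24 h exposure of bronchial epithelial cell/dermal fibroblast co-cultures, with DMSO as baseline. Parallel cultures were stained with 0.1% SRB after TCA fixation, read at 560 nm, to flag overt cytotoxicity.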

For 13 compounds, outcome and AC50 results are on record in PubChem BioAssay (EPA / NIEHS).

“And” between values parts separate entries of the source, which are not always exact repeats. Equal entries are not always repeated. Where a structure was tested more than once in an assay, its records may differ in their call. The source made the active and inactive calls. How the source made its calls: active means hit-call score of the fitted dose curve at least 0.9, where 1 is the maximum; inactive means score below 0.9.

Take `CCCCOCCOCCOC(=O)CCCCC(=O)OCCOCCOCCCC`: the result in test [1], in test [2] and in test [3] was inactive.

Regarding `CS(C)(=O)=O`, the result in test [1], in [2] and in [3] was inactive.

In the case of `O=S(=O)(O)C(F)(F)C(F)(F)C(F)(F)C(F)(F)C(F)(F)C(F)(F)C(F)(F)F`, the outcome in [1], in test [2], in test [3], in test [4], in test [5] and in test [6] was inactive. The result in [7], in test [8], in test [9], in [10], in test [11] and in [12] was inactive. Moreover, the result in [13], in test [14], in [15], in test [16] and in test [17] was inactive. The AC50 in [5] is 15.6 µM (active).

For `C#C[C@]1(O)CC[C@H]2[C@@H]3CCc4cc(OC)ccc4[C@H]3CC[C@@]21C`, the result in test [1] and in [3] was inactive. The half-maximal activity concentration (AC50) in test [2] was 20 µM (active).

As to `CCCCCCCCCCCCCCCC[N+](C)(C)Cc1ccccc1`, the figures for the AC50 in [1], in test [2] and in [3] were 5.13 µM (active), 2.7 µM (active) and 8.14 µM (active), respectively.

With `CC(CCl)OP(=O)(OC(C)CCl)OC(C)CCl` (centres undefined), the result in [1], in test [2] and in test [3] was inactive.

For the compound `Nc1ccc([N+](=O)[O-])cc1O`, the outcome in test [1], in test [2] and in test [3] was inactive.

With `O=C(O)C(F)(F)C(F)(F)C(F)(F)C(F)(F)C(F)(F)C(F)(F)C(F)(F)C(F)(F)Cl`, the AC50 in test [1] was 30.9 µM (active) and 35.5 µM (active); in test [2], 51.5 µM (active); in test [3], 30 µM (active) and 47.9 µM (active); in [5], 52.7 µM (active) and 55.1 µM (active); in [6], 44.8 µM (active) and 42.7 µM (active); in test [7], 36.9 µM (active) and 39.9 µM (active). For the same compound, the half-maximal activity concentration (AC50) in test [18] was 45.3 µM (active) and 46.1 µM (active); in [9] it was 45.1 µM (active) and 45.8 µM (active); in test [10], 40.8 µM (active) and 23.3 µM (active); in test [11] it was 38 µM (active) and 30 µM (active); in test [12], 13.6 µM (active) and 11.5 µM (active); in test [13], 48.7 µM (active) and 56 µM (active). The concentration at half-maximal activity (AC50) is 42.9 µM (active) and 40.4 µM (active) in test [14]; 44.4 µM (active) and 47 µM (active) in test [16]; 48.5 µM (active) and 45.7 µM (active) in [17]. In addition, the outcome in [2], in test [8] and in test [15] was inactive.

With `CO[Si](OC)(c1ccccc1)c1ccccc1`, the AC50 in [1] is 29.4 µM (active); in [2], 28.9 µM (active). The result in test [3] was inactive.

Turning to `CCc1c(Br)c(Br)c(Br)c(Br)c1Br`, the result in test [1] and in test [3] was inactive. Besides, the half-maximal activity concentration (AC50) in test [2] was 13.2 µM (active).

In the case of `CCCCCCCCC(F)(F)C(F)(F)C(F)(F)C(F)(F)C(F)(F)C(F)(F)F`, the outcome in test [1], in test [2], in test [3], in test [4], in [5] and in test [6] was inactive. The outcome in test [7], in test [18], in [19], in [8], in [9] and in test [10] was inactive. Moreover, the outcome in test [11], in [12], in test [13], in test [14], in [15] and in test [16] was inactive. The outcome in test [17] was inactive.

Consider `CCN(CC)c1ccc2c(C)cc(=O)oc2c1`, for which the outcome in test [1], in [2] and in test [3] was inactive.

With `FC(F)(F)C(F)(F)C(F)(F)CI`, the result in test [1], in test [2], in test [3], in test [4], in test [5] and in test [6] was inactive. For the same compound, the outcome in test [7], in test [8], in test [9], in test [10], in test [11] and in [12] was inactive. Moreover, the outcome in test [13], in [14], in [15], in test [16] and in [17] was inactive.
